Shown are actives, neighbours in structure and some others; about 3% of the full set was active somewhere.
GALK inh = blocks human galactokinase activity. P51570. Purified GALK, Kinase-Glo residual ATP luminescence. Potency, µM (titrated, usually from 57.5 µM), without a hit: top-dose activity change, negative = inhibition, most hits filed as inhibitors. 270,000 compounds, 0.007% hits; further: on the % scale 0 is the no-effect control and ±100 the full control effect
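Human GALK (5 nM) with 35 uM ATP and 100 uM galactose in 20 mM HEPES pH 8.0, 5 mM MgCl2, 60 mM NaCl, 1 mM DTT, 0.01% BSA. After 1 h at room temperature, leftover ATP was read by Kinase-Glo Plus luminescence.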
A549 viability = A549 cytotoxicity, counter-screen for Nrf2 inhibitors; A549 ARE-Fluc cells, CellTiter-Fluor viability, 18-24 h; Potency, µM (series often up to 46 µM), without a hit: top-dose activity change, negative = cytotoxicity, most hits filed as inhibitors; 390,000 compounds, 0.16% hits; further: on the % scale 0 is the no-effect control and ±100 the full control effect
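A549 ARE_Fluc cells in 5% FBS OPTI-MEM were exposed to compounds in concentration-response for 18-24 h at 37 deg C. Viability was read by CellTiter-Fluor fluorescence (Ex 405/Em 525) after 30 min, before the luciferase read.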
Nrf2 activator = activates Nrf2 signaling; AREc32 ARE-luciferase reporter (MCF7-derived line), luminescence, 24 h; Potency, µM (series often up to 46.1 µM), without a hit: top-dose activation, most hits filed as activators; 410,000 compounds, 0.31% hits; AID 624171; further: % of control where 0% means no effect; nearly all actives have a fitted effect of over 65% in size
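Steps: seed AREc32_Fluc cells (1000/well, 5% FBS OPTI-MEM); incubate overnight at 37 deg C; add 23 nL compound; incubate 24 hr; add Steady-Glo; hold 30 min RT; read luminescence.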
rTrxR1 inhibitor = rat TrxR1 inhibition; O89049; recombinant rTrxR1, NADPH fluorescence consumption, selenite substrate; Potency, µM (highest dose often 114 µM), without a hit: at the top dose activity change, negative = inhibition, most hits filed as inhibitors; 390,000 compounds, 1% hits; AID 588453; further: on the % scale 0 is the no-effect control and ±100 the full control effect; nearly all actives have a fitted effect of over 65% in size
Target sequence (O89049 whole entry, looked up): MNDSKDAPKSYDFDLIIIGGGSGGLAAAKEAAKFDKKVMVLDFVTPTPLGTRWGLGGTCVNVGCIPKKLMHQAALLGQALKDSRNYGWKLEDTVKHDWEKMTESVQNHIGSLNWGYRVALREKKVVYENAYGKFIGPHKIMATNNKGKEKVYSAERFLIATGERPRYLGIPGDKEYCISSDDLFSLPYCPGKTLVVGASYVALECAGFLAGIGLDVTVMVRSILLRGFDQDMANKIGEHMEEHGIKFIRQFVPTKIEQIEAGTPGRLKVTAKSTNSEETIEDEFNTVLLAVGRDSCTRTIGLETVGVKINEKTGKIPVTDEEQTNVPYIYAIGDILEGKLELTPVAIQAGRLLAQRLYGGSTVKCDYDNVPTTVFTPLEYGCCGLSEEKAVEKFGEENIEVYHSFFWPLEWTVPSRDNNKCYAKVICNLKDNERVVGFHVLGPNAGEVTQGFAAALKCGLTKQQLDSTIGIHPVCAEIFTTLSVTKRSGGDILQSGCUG
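Rat TrxR1 (90 nM in the dispensed reagent) was pre-reduced with 400 uM NADPH for 5 min at room temperature, then incubated with compound for 15 min. After 400 uM selenite was added, NADPH fluorescence (Ex 340/Em 450 nm) was followed for 8 min.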
Nrf2 inh = blocks Nrf2 signaling. 360,000 compounds, 2.1% hits. A549 ARE-Fluc reporter, luciferase luminescence, 18-24 h. AID 504444. Potency, µM (doses to about 46 µM), for the others: at the top dose activity change, negative = inhibition, usual class: inhibitors; further: on the % scale 0 is the no-effect control and ±100 the full control effect; nearly all actives have a fitted effect of over 60% in size
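Two sequential reads on A549 ARE_Fluc cells exposed to compound for 18-24 h: a CellTiter-Fluor fluorescence read for viability, then a luciferase luminescence read for Nrf2/ARE activity.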
TrxR1 substrate = rat thioredoxin reductase 1 substrate activity | Potency, µM (titrated, usually from 114 µM), for the others: top-dose activity change, negative = substrate turnover | purified TrxR1 substrate turnover, NADPH consumption readout | 390,000 compounds, 0.01% hits | O89049; further: on the % scale 0 is the no-effect control and ±100 the full control effect; nearly all actives have a fitted effect of over 50% in size
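Rat TrxR1, dispensed at 90 nM, was prereduced with 400 uM NADPH (final) for 5 min at ~22 deg C, then incubated with compound 15 min before 400 uM selenite. A first-read NADPH fluorescence drop versus no-compound background flagged substrates.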
The depositor's hits bear a star; ? = inconclusive; . = no result shown; [ ] = another dose, or the depositor's remark. The call rests on the fitted dose curve; in most records, active means well fitted curve in the direction sought with a large enough effect; inconclusive means small, poorly fitted or top-dose-only effect, or another doubt; inactive means no such curve, though single readings can be large; an effect the other way counts as inactive or inconclusive. Potency means the concentration at half of the fitted maximal effect.

SMILES	GALK inh	A549 viability	Nrf2 activator	rTrxR1 inhibitor	Nrf2 inh	TrxR1 substrate
O=C(/C=C/c1ccccc1)NC(=S)Nc1ccc(N2CCOCC2)cc1	-0.1%	-0.7%	3.6%	-21.5%	?	9.0%
Cc1ccc(CS(=O)Cc2ccc(C(=O)NC3CCCC(C)C3C)o2)cc1 (centres undefined)	0.2%	-3.3%	-0.7%	44.7µM*	-9.4%	8.1%
COc1ccc2c(c1)CCc1c(C(=O)Nc3ccn(Cc4ccc(C)cc4)n3)noc1-2	-1.1%	-25.2%	-0.3%	-9.5%	16.4µM*	-9.1%
CC(=O)Nc1cccc(NC(=O)CSc2ccc(-c3ccccn3)nn2)c1	-0.1%	-11.2%	0.8%	14.0%[57.1 µM]	?	7.3%[57.1 µM]
COc1ccc(C2Nc3ccccc3C(=O)N2CCc2ccc(Cl)cc2Cl)cc1COc1ccc(NC(C)=O)cc1 (centres undefined)	.	5.8%	.	.	-15.6%	.
C=CCSC1=N/C(=C\C=C\c2ccco2)C(=O)S1	6.7%	-19.1%	12.6µM*	?	-2.0%	-8.9%
COc1ccc(-c2cccc(NS(=O)(=O)c3cc(C)c(Cl)cc3C)c2)nn1	.	2.1%	-0.2%	18.9%[57.1 µM]	.	-5.2%[57.1 µM]
Cc1cccc(-c2noc(CN(C(C)C)S(=O)(=O)c3ccc(Br)cc3)n2)c1	.	7.9%	4.2%	25.5%	?	-1.7%
Clc1ccc(N2CCN(Cc3nnc(-c4ccc5c(c4)OCO5)o3)CC2)cc1	.	-5.2%	-0.7%	18.6%	11.8%	6.9%
CC(C)(CNc1ccc([N+](=O)[O-])cc1C#N)N1CCOCC1	1.7%	-17.5%	-0.2%	1.7%[57.1 µM]	-5.2%	-5.6%
CCN1/C(=C2/SC(=S)N(C)C2=O)C=Cc2cc(C)ccc21	.	5.2%	-0.3%	7.3%	7.3%	-1.1%
CCN(C(=O)CSc1nc(-c2ccc(C(C)C)cc2)no1)c1ccccc1	.	-8.9%	5.4%	6.3%[57.1 µM]	-17.4%	-6.2%[57.1 µM]
c1csc(-c2nc3ccccn3c2Nc2ccc3c(c2)OCCO3)c1	.	-21.8%	-0.4%	7.4%	23.1µM*	40.4%
Cc1ccc(N=c2oc3cc(O)ccc3cc2C(N)=O)cc1	-1.3%	1.6%	-0.2%	6.4%[57.1 µM]	20.6µM*	70.1%[57.1 µM]
COc1ccc(C2=C(C)C(=O)N(Cc3ccc(C(=O)Nc4ccc(F)cc4C)cc3)S2(=O)=O)cc1	.	-8.7%	-0.1%	49.3%[57.1 µM]	-15.7%	106.8%[57.1 µM]
COc1cccc(CN2C(=O)C(C)N(C(=O)c3c(F)cccc3F)c3ccccc32)c1 (centres undefined)	-1.1%	-6.8%	-0.4%	17.7%	20.6µM*	-8.7%
COc1cccc(CN(C)CC(=O)Nc2cccc(S(=O)(=O)N(C)c3ccccc3)c2)c1OC	.	0.0%	-0.4%	1.6%	?	-3.2%
CCS(=O)(=O)c1ncc(Cl)c(C(=O)NCc2ccccc2)n1	.	?	-6.1%	5.62µM*	18.4µM*	4.4%
O=C(N/N=C/c1ccccn1)c1sc2ccccc2c1Cl	-0.9%	-7.3%	?	-9.2%	-5.3%	-10.1%
c1coc(C2Nc3cccc4cccc(c34)N2)c1	-2.0%	.	.	.	.	.
CC1CN(S(=O)(=O)c2cccc(C(=O)Nc3ccccc3N3CCCC3)c2)CC(C)O1 (centres undefined)	.	-12.4%	3.5%	12.7%	23.1µM*	-3.5%
O=C(CSc1nc2cc(Cl)ccc2s1)Nc1cccc(S(=O)(=O)N2CCOCC2)c1	-2.0%	-4.9%	0.1%	?	23.1µM*	-11.2%
CSc1nc(=O)[nH]c2nc[nH]c12	.	-1.5%	.	12.6%	-0.7%	-0.9%
O=C(Nc1c(C(=O)N2CCN(c3ccccc3F)CC2)oc2ccccc12)c1ccc(Br)o1	.	-9.5%	0.7%	6.5%	23.1µM*	-8.6%
Cc1ccc2nc(-c3ccc(NC(=O)COC(=O)c4ccco4)cc3)sc2c1	0.4%	8.7%	0.4%	7.2%	6.51µM*	38.1%
SMILES	GALK inh	A549 viability	Nrf2 activator	rTrxR1 inhibitor	Nrf2 inh	TrxR1 substrate
CCOC(=O)C1CCN(C(=O)c2nn(-c3ccc(OC)cc3)c(=O)c3c2c2ccccc2n3C)CC1	.	-0.9%	6.1%	32.4%	?	10.7%
O=[N+]([O-])c1ccc(/C=N/Nc2nc(N3CCCCC3)nc(N3CCCCC3)n2)o1	-3.9%	?	6.0%	?	18.4µM*	-12.7%
Cc1ccc(C(=O)Nc2ccccc2N2CCCCC2)cc1[N+](=O)[O-]	0.3%	0.5%	3.5%	-0.3%	11.6µM*	-4.8%
FC(F)(F)c1cccc(NC(=S)NNC(=S)Nc2cccc(C(F)(F)F)c2)c1	-5.7%	.	.	.	.	.
O=C(Nc1ccccc1F)c1cnn2c1NC(=C1CC1)C=C2C(F)F	.	.	.	10.6%	.	1.3%
O=C(NCc1ccco1)c1ccccc1NS(=O)(=O)c1ccc(Cl)s1	-2.2%	-2.8%	2.6%	44.7µM*	?	1.3%
Cc1ccc(NC(=O)N2CCCC2C(=O)NCC2CCCCC2)cc1 (centres undefined)	-2.5%	-11.8%	-0.3%	15.5%	-9.7%	4.3%
COc1cccc(N=c2oc3ccc(OC)cc3cc2-c2nc3ccccc3[nH]2)c1	0.0%	13µM*	14.0%	5.9%	?	-4.6%
C/C=C/C=C/C(=O)N1CC2(CC(c3cccc(NC(=O)/C=C/C)c3)=NO2)C[C@@H]1C(N)=O (some centres undefined)	-2.8%	0.2%	-0.5%	?	1.7%	5.3%
Cc1c(P(=S)(c2ccccc2)c2ccccc2)c2ccccc2n1C(=O)NCc1ccc(F)cc1	.	2.8%	.	.	?	.
COC(=O)c1c(-c2cccs2)csc1NC(=O)COc1c(C)ccc(C)c1C	.	-2.2%	0.9%	16.7%	-16.6%	-6.7%
CCOC(=O)c1ccc(NS(=O)(=O)c2ccc(-c3cc(C)no3)cc2)cc1	.	-0.6%	-0.6%	8.6%	-15.3%	-5.0%
Cn1c(=O)c2c(nc(NCCO)n2CCCc2ccccc2)n(C)c1=O	-4.5%	-0.1%	0.5%	7.4%	20.6µM*	0.5%
O=C(O)c1ccc(N/N=C/C=C/c2ccc([N+](=O)[O-])o2)cc1	8.5%	?	14.1µM*	-69.2%	?	-23.7%
COc1ccc(Cl)cc1NC(=O)c1cnc2sc(N3CCOCC3)nn2c1=O	.	7.6%	?	2.9%[57.1 µM]	16.1%	-3.5%[57.1 µM]
CN(C)S(=O)(=O)c1ccc(C(=O)Nc2nnc(SCC(=O)N3CCOCC3)s2)cc1	.	.	0.1%	.	.	.
CCOC(=O)c1c(NC(C)=O)sc2c1CCC(C=O)=C2Sc1ccccc1	0.6%	?	?	1.26µM*	20.6µM*	5.8%
Oc1ccccc1-n1nc2ccc3nonc3c2n1	7.4%	0.6%	10µM*	-12.9%	-0.6%	-8.4%
Nc1nccc(/C=C/c2c(F)cccc2Cl)n1	-1.7%	6.3%	10µM*	15.3%[57.1 µM]	?	32.1%
Fc1cccc(F)c1C(Nc1nncs1)Nc1nncs1	.	.	0.1%	.	.	.
O=C1CC(C(=O)Nc2ccc(F)cc2)S/C(=N\N=C\c2ccco2)N1 (centres undefined)	-1.0%	-3.8%	11.2µM*	-12.4%	-4.9%	-16.0%

Source: PubChem (National Center for Advancing Translational Sciences (NCATS))
